# Measurements taken from PubChem BioAssay AID602229 (The Scripps Research Institute Molecular Screening Center, 2012).
# Screen size: about 360,000 compounds; about 1,300 (0.36%) were called active. The sample as a whole holds a higher share of actives than the screen did. A number with no mark means an inactive call.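 How the source made its calls: active means inhibition above the mean of all tested compounds plus 3 SD (cut at about 70% in these data); inactive means the rest.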
# Molecular target: Photoreceptor-specific nuclear receptor (Homo sapiens) (UniProt Q9Y5X4)
# Assay: NCOR release from NR2E3 in cells – cell-based, luminescence, CHO-S, Gal4-NCOR/VP16-NR2E3, primary screen (AID 602229);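 further: 0% = DMSO with NR2E3 transfected cells and 100% = cells lacking NR2E3 construct; higher means lower luciferase signal from less NR2E3 corepressor binding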
# Conditions: CHO-S Gal4-NCOR/VP16-NR2E3 two-hybrid, luciferase; at 3.98 µM; active compounds read high
# Chain of Photoreceptor-specific nuclear receptor (Homo sapiens) (Q9Y5X4 whole entry, looked up, the tested form may be a part): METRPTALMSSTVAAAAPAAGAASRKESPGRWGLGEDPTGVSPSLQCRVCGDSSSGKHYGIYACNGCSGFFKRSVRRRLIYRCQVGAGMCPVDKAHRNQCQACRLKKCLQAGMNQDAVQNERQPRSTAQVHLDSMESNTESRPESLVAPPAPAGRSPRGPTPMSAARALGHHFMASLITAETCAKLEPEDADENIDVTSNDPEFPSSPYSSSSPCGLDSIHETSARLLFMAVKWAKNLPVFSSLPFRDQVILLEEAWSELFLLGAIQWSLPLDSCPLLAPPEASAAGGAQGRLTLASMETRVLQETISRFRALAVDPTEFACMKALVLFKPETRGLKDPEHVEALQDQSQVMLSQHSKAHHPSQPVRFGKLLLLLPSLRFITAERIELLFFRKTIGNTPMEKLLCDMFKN
row,Structure (SMILES),inhibition of corepressor binding
1,Cc1ccc(S(=O)(=O)N2CCCC(C(=O)N3CCN(C)CC3)C2)cc1 (configuration not stated),-11.8%
2,O=C(Nc1cc(-c2ccccc2)nn1-c1ccccc1F)c1ccc([N+](=O)[O-])cc1,7.55%
3,CN(C)C(=S)N=c1ssc(=S)n1Cc1ccco1,91.5% (active)
4,O=C(OC12CC3CC(CC(C3)C1)C2)c1ccc(NCc2cc(O)ccc2O)cc1,91.5% (active)
5,COc1cccc(C(=O)Nc2c3c(nn2-c2cccc(C)c2C)CS(=O)(=O)C3)c1OC,-6.84%
6,Cc1ccc(S(=O)(=O)N2CCC3(CC2)OCCO3)c(C)c1,-34.4%
7,O=C(CCc1nnc2ccc(NCCCN3CCCC3=O)nn12)NCc1ccccc1Cl,8.39%
8,CCNC(=O)c1c(O)c2cccc3c2n(c1=O)CC3,-12.8%
9,Cc1cc(C)c(S(=O)(=O)c2cc(F)ccc2C)c(=O)[nH]1,-8.41%
10,CSCCC(c1nnnn1Cc1ccccc1)N1CCN(C/C=C/c2ccccc2)CC1 (configuration not stated),4.41%
11,COCCCn1cc(CN2CC(N(C)C)CS2(=O)=O)nn1 (configuration not stated),20.1%
12,NC(=O)C1CCN(CC(O)CSc2ccc(F)cc2)CC1 (configuration not stated),-11.6%
13,Cc1ccc(-c2cnc(C(O)c3cc(Cl)cc(Cl)c3)[nH]2)cc1 (configuration not stated),-10.6%
14,O=C(Nc1ccccn1)C1CCN(S(=O)(=O)c2ccc3c(c2)OCCO3)CC1,-51.8%
15,Cc1ccc(C(=O)OC2=CC(=O)CC(C)(C)C2)cc1,-13.1%
16,Cc1ccc(NC(=O)c2sccc2C)cc1[N+](=O)[O-],-86.2%
17,CC1CCN(CCCn2c(SCC(=O)NC3CCCC3)nc3ccccc3c2=O)CC1,-14.7%
18,Cc1ccc(S(=O)(=O)N2CCN(Cc3cccc(C)c3O)CC2)cc1,4.5%
19,COc1cc(OC)cc(C(=O)NC(=S)N2CCN(c3ccc(C(F)(F)F)cc3[N+](=O)[O-])CC2)c1,-27.8%
20,CC(C)(C)c1ccc(Oc2ccc(N)cc2)cc1,62.9%
21,FC(F)(F)c1nnc2c3ccccc3c(Cl)nn12,-2.37%
22,CCOC(=O)N1CCN(C(=O)c2ccc(S(=O)(=O)Nc3cccc(C(F)(F)F)c3)cc2)CC1,78.3% (active)
23,C=CCC1(CC=C)CCCN1C(=O)c1cc(COc2ccc(-n3cncn3)cc2)on1,106% (active)
24,CCc1nnc(NC(=O)CSc2nc3c(c(=O)n2-c2ccccc2OC)SCC3)s1,-5.3%
25,CC[C@H]1CN2CCc3cc(OC)c(OC)cc3[C@@H]2C[C@@H]1C[C@H]1NCCc2cc(OC)c(OC)cc21,104% (active)
26,CCCOc1ccc(Cc2c(O)nc(SC)[nH]c2=O)cc1C,-21.5%
27,COc1cccc(CNc2nc(NCc3ccccc3OC)nc3ccsc23)c1,54.7%
